This is an account of results in PubChem BioAssay.

Assay [1] can be described thus: E. coli DRC41 culture turbidity changes, primary screen, E. coli filamentation inducer project, strain DRC41, OD650, 48 h (AID 1152).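 Further: E. coli MC1000 strain DRC41 lacking acrAB efflux pump and sulA.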 Particulars: E. coli DRC41 (acrAB sulA), higher = more signal, called active from +8 up or from −8 down.
The nature of assay [2]: small-molecule binders of probe aLefty1, primary screen, biochemical, small-molecule microarray, 635/667 nm fluorescence (AID 1153).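 Further: score merges spot fluorescence with signal-to-noise ratio from the scanned slide images.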 Particulars: higher = more signal.
Assay [3] in a line: PSAC antagonists in infected red cells, primary screen, cell-based, P. falciparum Indochina, OD700, 1 h (AID 1154). Particulars: P. falciparum Indochina infected RBC osmotic lysis, higher = more signal, called active from +8 up or from −8 down.
A short description of assay [4]: PSAC antagonists in infected red cells, primary screen, cell-based, P. falciparum Indochina, OD700, 2 h (AID 1155).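 Further: lysis reports solute entry through the parasite surface anion channel PSAC; channel blockers reduce lysis of infected cells.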 Particulars: P. falciparum Indochina infected erythrocytes, osmotic lysis OD700; higher = more signal, called active from +8 up or from −8 down.
Assay [5] is described as follows: osmotic lysis modulators in infected erythrocytes, primary screen, PSAC antagonist project, cell-based, P. falciparum Indochina, OD700, 3 h (AID 1156). Particulars: higher = more signal, called active from +8 up or from −8 down.
A short description of assay [6]: PSAC antagonists in infected red cells, primary screen, cell-based, P. falciparum Indochina, OD700, 18 h (AID 1157). Particulars: P. falciparum Indochina infected erythrocytes, osmotic lysis OD700, 18 h; higher = more signal, called active from +8 up or from −8 down.
Assay [7] can be described thus: modulators of S6 phosphorylation in cells, primary screen, cell-based, A549, cytoblot, luminescence, serum-stimulated (AID 1158).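 Further: serum-stimulated A549 lung adenocarcinoma cells; signal is phosphorylated S6 detected by cytoblot immunostaining with HRP secondary.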 Particulars: A549 phospho-S6 cytoblot, 5 h, higher = more signal.
Assay [8] has as its target NADPH oxidase 2 (Homo sapiens) (UniProt P04839). Briefly: NOX2-dependent H2O2 signal modulators, primary screen, NOX inhibitor project, cell-based, HEK293-NOX2, PMA-stimulated, Amplex Red fluorescence (AID 1159). Further: test concentration not given here. Particulars: 45 min, higher = more signal, called active from +8 up or from −8 down.
For assay [9], the target named is NADPH oxidase 4 (Homo sapiens) (UniProt Q9NPH5). Description: NOX4-dependent H2O2 signal modulators, primary screen, NOX inhibitor project, cell-based, HEK293-NOX4, tetracycline-induced, Amplex Red fluorescence (AID 1160). Particulars: 45 min, higher = more signal, called active from +8 up or from −8 down.
Assay [10] addresses NADPH oxidase 5 (Homo sapiens) (UniProt Q96PH1). Briefly: NOX5-dependent H2O2 signal modulators, primary screen, NOX inhibitor project, cell-based, HEK293-NOX5, Amplex Red fluorescence (AID 1161). Particulars: HEK293-NOX5, ionomycin, 45 min, higher = more signal.
Assay [11] can be described thus: A549 cell viability effects, profiling panel, calcein-AM fluorescence, 48 h, basal (AID 1162). Further: test concentration not given here. Particulars: higher = more signal.
Assay [12] in a line: adipocyte viability effects, profiling panel, cell-based, 3T3-L1 adipocytes, calcein-AM fluorescence, 48 h, basal (AID 1163). Further: test concentration not given here. Particulars: 3T3-L1 adipocytes viability, higher = more signal.
The nature of assay [13]: HepG2 cell viability effects, profiling panel, calcein-AM fluorescence, 48 h, basal (AID 1164). Further: test concentration not given here. Particulars: higher = more signal.
Assay [14] in a line: MM1S cell viability effects, profiling panel, calcein-AM fluorescence, 48 h, basal (AID 1165).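 Further: viability of MM1S multiple myeloma cells under basal unstimulated conditions; test concentration not given here.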 Particulars: higher = more signal.
Assay [15] in a line: basal RPMI8226 viability, no added stimulus, profiling panel, cell-based, calcein-AM fluorescence, 48 h, PK04 Diversity Set (AID 1166).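 Further: cells grown under basal conditions without added stimulus; test concentration not given here.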 Particulars: RPMI8226 myeloma viability, higher = more signal.
Assay [16] is described as follows: basal HepG2 mitochondrial membrane potential changes, profiling panel, cell-based, JC-1 fluorescence, 24 h, 100 nL compound (AID 1167). Further: test concentration not given here. Particulars: higher = more signal.
Assay [17] in a line: basal 3T3-L1 adipocyte mitochondrial potential changes, profiling panel, cell-based, JC-1 fluorescence, 3T3-L1 adipocytes, 24 h, 100 nL compound (AID 1168). Further: test concentration not given here. Particulars: JC-1 mitochondrial fluorescence, higher = more signal, called active from +8 up or from −8 down.
A short description of assay [18]: basal RPMI8226 mitochondrial membrane potential changes, profiling panel, cell-based, JC-1 fluorescence, 24 h, 100 nL compound (AID 1169). Further: test concentration not given here. Particulars: RPMI8226 myeloma, JC-1 mitochondrial potential fluorescence, higher = more signal.
Assay [19] is described as follows: basal MM1S mitochondrial membrane potential changes, profiling panel, cell-based, JC-1 fluorescence, 24 h, 100 nL compound (AID 1170). Further: test concentration not given here. Particulars: higher = more signal.
Assay [20] in a line: A549 lung cancer cell viability effects, profiling panel, resazurin fluorescence, 24 h, PK04 Diversity Set (AID 1171). Further: test concentration not given here. Particulars: higher = more signal, called active from +8 up or from −8 down.

The source made the active and inactive calls.

Chain of NADPH oxidase 4 (Homo sapiens) (Q9NPH5 whole entry, looked up): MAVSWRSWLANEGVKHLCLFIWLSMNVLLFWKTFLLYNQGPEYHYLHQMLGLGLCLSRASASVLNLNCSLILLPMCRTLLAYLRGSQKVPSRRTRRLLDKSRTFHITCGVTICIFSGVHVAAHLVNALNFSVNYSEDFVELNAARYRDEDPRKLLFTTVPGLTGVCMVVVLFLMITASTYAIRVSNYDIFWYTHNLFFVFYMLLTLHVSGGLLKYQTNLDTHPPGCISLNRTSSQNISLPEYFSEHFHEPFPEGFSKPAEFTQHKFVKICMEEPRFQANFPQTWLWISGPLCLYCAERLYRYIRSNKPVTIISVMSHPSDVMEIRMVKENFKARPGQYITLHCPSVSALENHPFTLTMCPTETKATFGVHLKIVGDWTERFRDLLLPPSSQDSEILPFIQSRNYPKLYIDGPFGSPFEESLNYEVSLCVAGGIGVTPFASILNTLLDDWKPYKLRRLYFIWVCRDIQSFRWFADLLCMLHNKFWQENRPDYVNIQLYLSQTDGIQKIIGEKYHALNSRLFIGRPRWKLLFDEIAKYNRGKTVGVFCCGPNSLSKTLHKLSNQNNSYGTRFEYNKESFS
Chain of NADPH oxidase 2 (Homo sapiens) (P04839 whole entry, looked up): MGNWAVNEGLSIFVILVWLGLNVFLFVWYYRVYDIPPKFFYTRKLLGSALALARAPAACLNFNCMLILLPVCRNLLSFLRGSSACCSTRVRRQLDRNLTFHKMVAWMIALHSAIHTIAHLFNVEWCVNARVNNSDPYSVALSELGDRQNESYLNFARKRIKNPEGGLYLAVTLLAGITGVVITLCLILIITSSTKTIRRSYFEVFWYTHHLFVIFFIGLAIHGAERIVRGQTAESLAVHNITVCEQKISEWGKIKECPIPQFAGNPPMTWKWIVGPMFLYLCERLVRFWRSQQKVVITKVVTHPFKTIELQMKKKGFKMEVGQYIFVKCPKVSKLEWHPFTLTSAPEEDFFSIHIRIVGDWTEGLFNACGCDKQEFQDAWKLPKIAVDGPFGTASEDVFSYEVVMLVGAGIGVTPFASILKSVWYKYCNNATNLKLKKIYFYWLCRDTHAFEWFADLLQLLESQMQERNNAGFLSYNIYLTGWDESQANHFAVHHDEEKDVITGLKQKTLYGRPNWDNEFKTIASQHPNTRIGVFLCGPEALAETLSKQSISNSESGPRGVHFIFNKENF
Chain of NADPH oxidase 5 (Homo sapiens) (Q96PH1 whole entry, looked up): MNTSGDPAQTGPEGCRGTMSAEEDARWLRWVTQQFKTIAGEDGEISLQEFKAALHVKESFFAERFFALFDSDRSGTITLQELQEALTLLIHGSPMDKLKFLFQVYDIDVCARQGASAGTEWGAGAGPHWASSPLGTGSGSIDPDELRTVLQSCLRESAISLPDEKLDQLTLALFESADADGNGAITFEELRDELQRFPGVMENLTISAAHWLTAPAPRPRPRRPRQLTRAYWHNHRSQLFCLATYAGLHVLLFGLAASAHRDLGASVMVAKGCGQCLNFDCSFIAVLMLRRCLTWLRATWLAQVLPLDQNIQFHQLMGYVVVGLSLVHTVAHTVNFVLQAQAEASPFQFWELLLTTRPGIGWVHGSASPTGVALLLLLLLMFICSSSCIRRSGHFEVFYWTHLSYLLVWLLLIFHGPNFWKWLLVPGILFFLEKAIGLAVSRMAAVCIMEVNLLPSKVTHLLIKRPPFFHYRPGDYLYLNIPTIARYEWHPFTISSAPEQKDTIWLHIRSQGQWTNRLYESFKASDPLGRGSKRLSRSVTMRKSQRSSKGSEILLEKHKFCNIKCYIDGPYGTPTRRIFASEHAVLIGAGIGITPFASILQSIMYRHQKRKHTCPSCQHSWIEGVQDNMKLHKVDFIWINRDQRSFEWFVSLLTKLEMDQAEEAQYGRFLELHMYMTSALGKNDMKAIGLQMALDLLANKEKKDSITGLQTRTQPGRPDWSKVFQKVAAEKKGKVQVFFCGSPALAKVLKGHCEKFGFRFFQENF

As to `C#C[C@H]1Oc2ccccc2S(=O)(=O)N2CCC[C@@H]12`, the z-score in assay [1] was -0.789 (inactive); in assay [3], 0.264 (inactive); in assay [4], 0.276 (inactive); in assay [5] it was 0.0691 (inactive); in assay [6] it was 0.0594 (inactive); in assay [7] it was 0.213. Further, the z-score in assay [8] was 0.281 (inactive); in assay [9] it was -1.29 (inactive); in assay [10] it was -0.494; in assay [11], -0.308; in [12] it was -0.401; in assay [13], -1.19. Further, the z-score was 0.132 in [14]; -0.446 in assay [15]; -0.777 in assay [16]; -0.275 (inactive) in assay [17]; -0.18 in assay [18]; -0.116 in [19]. Moreover, the z-score in [20] was -0.424 (inactive). Further, the composite z-score in assay [2] was -0.106.

For the compound `CCCCC(=C=CC[C@H](O)c1ccccc1OCCO)C[C@H](O)c1cc(Cl)cc(Cl)c1O`, the z-score in assay [1] was -0.0999 (inactive); in assay [3], 15.9 (active); in assay [4], 2.79 (inactive); in [5], -0.179 (inactive); in [6], 1.46 (inactive); in assay [7] it was 0.276. Besides, the z-score in [8] is -0.565 (inactive); in [9], -1.5 (inactive); in assay [10], -2.02; in assay [11], 0.441; in assay [12] it was -0.0739; in assay [13] it was 0.105. The z-score is -3.29 in assay [14]; -2.59 in [15]; -0.605 in assay [16]; 0.201 (inactive) in assay [17]; -0.655 in assay [18]; -1.13 in assay [19]. Also, the z-score in [20] is 0.135 (inactive). Besides, the composite z-score in assay [2] is -0.0989.

On to `CC(C)[Si]1(C(C)C)O[C@@H](c2ccccc2)c2cc(-c3ccc(-c4ccc(Cl)c(Cl)c4)o3)nc(CCc3ccccc3)c21`, for which the z-score in assay [1] is -0.792 (inactive); in assay [3], 3.36 (inactive); in [4] it was 0.652 (inactive); in assay [5], -0.443 (inactive); in assay [6], -0.0811 (inactive); in [7], -0.507. In addition, the z-score in assay [8] is 0.903 (inactive); in assay [9] it was 0.928 (inactive); in assay [10], 0.44; in assay [11] it was -0.516; in assay [12], -0.694; in assay [13], 0.433. Besides, the z-score is -3.02 in assay [14]; -3.72 in assay [15]; -1.95 in assay [16]; -1.72 (inactive) in [17]; -0.965 in assay [18]; -1.91 in [19]. Further, the z-score in assay [20] was -0.748 (inactive). Moreover, the composite z-score in assay [2] is -0.0428.

Take `O=C1O[C@@H](c2ccccc2)[C@@H](c2ccccc2)N2[C@@H](c3ccc(O)cc3)[C@]3(C(=O)Nc4ccc(C#CCCO)cc43)[C@@H](C(=O)O)[C@H]12`: the z-score in assay [1] was 0.742 (inactive); in [3] it was 2.28 (inactive); in [4], 0.62 (inactive); in assay [5], 1.22 (inactive); in assay [6] it was 0.614 (inactive); in assay [7], -0.29. For the same compound, the z-score in assay [8] was 0.645 (inactive); in [9], -1.2 (inactive); in [10], 1.21; in [11], 1.18; in assay [12], 0.352; in assay [13], 1.41. The z-score was -1.34 in assay [14]; -0.16 in assay [15]; 0.767 in assay [16]; -1.02 (inactive) in assay [17]; -0.342 in assay [18]; -0.29 in [19]. Also, the z-score in assay [20] is 0.492 (inactive). The composite z-score in [2] was found to be 1.99.
